Bioassay records deposited in PubChem BioAssay by several laboratories.
An excerpt weighted towards active compounds, which were near 2.1% of everything screened.
Sa ugtP lethal: compounds lethal to S. aureus RN4220 ugtP deletion mutant | AID 1259309 | growth inhibition, % (test concentration not listed) | 0.54% of 330,000 active | OD600 growth, 16 h; in the data active = growth inhibition above about 68%;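 also: plate controls were untreated wells for no effect and antibiotic for full effect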
PrPC TRFRET: cell surface PrPC inhibition, primary TR-FRET screen; P04156; TR-FRET read-out; inhibition, % at 13.8 µM; 0.43% of 370,000 active; in the data active = inhibition above about 24%; also: 0% = median of the test wells and 100% = reference compound wells
PrP 5UTR inh: inhibition of PrP 5' UTR reporter expression | AID 488862 | inhibition, % (test concentration not listed) | cell-based PrP 5' UTR mRNA reporter, plate reader | 0.35% of 340,000 active; in the data active = inhibition above about 52%; also: 0 = median of the neutral control wells
CCHF vOTU inh: CCHFV vOTU protease inhibition; 0.55% of 370,000 active; Pep-AMC fluorescence; AID 651958; inhibition, % at 11.5 µM; in the data active = inhibition above about 30%; also: 0% = vehicle wells with enzyme and 100% = no enzyme wells
PfHsp40 rescue: restores yeast growth despite PfHsp40 toxicity | S. cerevisiae expressing PfHsp40, growth rescue, ATP luminescence | growth rescue, % at 12.5 µM | 0.68% of 340,000 active | AID 504582; in the data active = growth rescue above about 28%, passing the limit was not always enough;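 also: yeast W303a lacking pdr1 and pdr3 grown in galactose medium; growth measured after three days at 30 °C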
Sa RN4220 lethal: kills Staphylococcus aureus RN4220. S. aureus RN4220 growth, OD600, 16 h. AID 1259311. 0.33% of 330,000 active. inhibition, % (test concentration not listed); in the data active = inhibition above about 85%;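 also: plate controls were untreated cells for no effect and reference antibiotic for full effect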
* hit, by the source's call; . = no result shown.

SMILES | Sa ugtP lethal | PrPC TRFRET | PrP 5UTR inh | CCHF vOTU inh | PfHsp40 rescue | Sa RN4220 lethal
COc1ccc(C(=O)Nc2ccc(N3CCOCC3)cc2)cc1S(=O)(=O)N1CCOCC1 | 1.0 | 0.8 | -7.6 | -2.9 | -0.1 | 1.6
O=C(CCl)N1c2ccccc2Sc2c1ccc1ccccc21 | 99.6* | -9.7 | -9.7 | 13.4 | 0.3 | 93.5*
Cc1ccc(Nc2c(-c3ccccc3O)nc3cnccn23)cc1 | 1.2 | 6.1 | -8.9 | 8.0 | 57.8* | 12.7
C=CCn1c(COc2ccccc2)nnc1SCC(=O)N/N=C/c1cc(Cl)ccc1O | . | -1.1 | -13.4 | 9.8 | 43.8* | .
O=S(=O)(c1ccccc1S(=O)(=O)N1CCCCC1)N1CCCCC1 | -10.1 | . | -15.2 | . | 0.2 | 0.8
O=C(COC(=O)c1ccc([N+](=O)[O-])o1)NC1CCCC1 | 9.3 | -18.6 | -26.1 | 19.0 | 3.3 | 7.8
CC(C)=CCC12Oc3cc(O)ccc3C1(O)Oc1cc3c(c(O)c1C2=O)C=CC(C)(C)O3 (stereo unspecified) | 96.6* | . | . | . | . | 73.4
Cc1cc(NC(c2ccc(Cl)cc2)c2ccc3cccnc3c2O)no1 (stereo unspecified) | 6.9 | 18.2 | 39.9 | 12.7 | 44.0* | 21.6
CC(C)CCOc1cccc(OCC(=O)Nc2ccncc2)c1 | 0.1 | 16.4 | -10.8 | 5.1 | 105.0* | 3.3
COCc1cc(Sc2cccc(Cl)c2Cl)nc(-c2ccccc2)n1 | 91.2* | 2.2 | -11.8 | 1.4 | -1.5 | -11.0
CN1c2ccsc2C(=NNc2ccccc2)CS1(=O)=O | 96.3* | . | . | . | . | 82.7
CC(C)(C)c1cc(C(c2cccnc2)N2CCN(CCO)CC2)cc(C(C)(C)C)c1O (stereo unspecified) | 80.8 | 8.2 | -19.2 | 0.5 | 30.0* | 70.8
COc1ccc(N=C2SCC(c3ccc([N+](=O)[O-])cc3)=NN2CCO)cc1 | . | -23.7 | -21.7 | 6.1 | 7.0 | .
O=C(Nc1nc2ccccc2[nH]1)c1ccc([N+](=O)[O-])cc1 | -16.0 | -10.5 | -24.9 | -4.7 | -0.3 | 2.0
COc1ccc(N2C(=O)N3C(c4ccc(Cl)cc4)C4C(=O)N(C5CCCCC5)C(=O)C4[C@]3(Cc3ccc(Cl)cc3)C2=O)cc1 (stereo partly specified) | 0.5 | . | . | . | . | 1.4
CCN1/C(=C/c2ccc3ccccc3[n+]2CC)C=Cc2ccccc21 | . | -56.0 | 28.1 | 13.6 | 166.0* | .
CC1CN(C(C)CO)C(=O)c2cccc(NC(=O)Nc3ccc(F)cc3)c2OC1CN(C)Cc1ccccc1 (stereo unspecified) | 3.3 | . | . | . | . | 0.8
O=C(NC(=S)NCc1ccc2c(c1)OCO2)c1ccccc1 | 6.3 | 2.4 | -13.6 | -15.3 | 51.7* | -5.0
CCCCCCOc1ccc(C=c2sc(=C(C#N)C(=O)NCc3ccco3)n(-c3ccccc3)c2=O)cc1 | 4.8 | . | . | . | . | 3.9
Cc1ccc(NS(=O)(=O)c2ccc(C(=O)N3CCCC(C(F)(F)F)C3)cc2)cc1 (stereo unspecified) | -9.0 | -3.9 | -24.4 | 17.1 | 50.7* | 8.1
COc1ccc(COC(=O)C2CCN(S(=O)(=O)c3cccs3)CC2)cc1 | 9.1 | -6.0 | -12.8 | 4.5 | 0.2 | 3.5
Cc1nc(N2CCOCC2)nc(N2CCCC2)c1[N+](=O)[O-] | 3.4 | -0.7 | -14.2 | 4.3 | -0.4 | 4.5
Cc1ccc(CNC(=O)C2COc3ccccc3O2)cc1 (stereo unspecified) | 8.1 | 9.1 | -37.3 | -6.8 | 103.0* | 1.1
O=C1C(Nc2ccc(O)cc2)=CC(=NS(=O)(=O)c2cccs2)c2ccccc21 | 20.8 | . | . | . | . | 41.4
Oc1ccc(Cl)cc1C1=NNC(c2cccs2)C1 (stereo unspecified) | 98.8* | -4.2 | -28.0 | -12.8 | -0.2 | 96.0*
SMILES | Sa ugtP lethal | PrPC TRFRET | PrP 5UTR inh | CCHF vOTU inh | PfHsp40 rescue | Sa RN4220 lethal
CC(C)(C)C1C=C(C(=O)NCc2ccccc2)OC(OCc2ccc(CO)cc2)C1 (stereo unspecified) | 1.7 | . | . | . | . | 7.0
CC(=O)/C(=N\Nc1ccccc1)Sc1cccc2cccnc12 | . | -5.4 | -42.2 | 0.4 | 0.5 | .
CC(C)C1S/C(=N/N=Cc2cccs2)NC1=O (stereo unspecified) | 9.9 | . | . | . | . | -1.6
CC(C)Nc1nc(-c2ccccn2)nc(-c2ccccc2)c1C#N | . | 4.5 | 9.5 | -12.3 | 0.1 | .
OCCC#Cc1c(-c2ccsc2)sc2ccccc12 | 13.0 | 5.0 | -8.9 | 11.1 | 55.9* | -2.5
O=C(Nc1cccc(-c2csc(Nc3ccc(Cl)cc3)n2)c1)c1ccccc1 | 38.3 | 16.1 | -13.8 | 1.7 | -0.4 | 15.3
O=C(O)c1ccccc1NS(=O)(=O)c1ccc(NN=Cc2ccccc2F)c([N+](=O)[O-])c1 | 91.9* | -9.0 | 3.8 | 16.9 | 1.1 | 5.0
Cc1cccc(-c2noc(-c3ccc4c(c3)OCO4)n2)c1 | -4.1 | -5.4 | -26.6 | -9.7 | -0.4 | 1.6
C=CC[C@@H](Cc1ccc(F)cc1)C(=O)OC[C@H]1CCCN1C(=O)[C@@H](CC=C)CC(=O)N[C@@H](CO)Cc1ccccc1 | -10.6 | -0.6 | -6.0 | 25.3 | 32.4* | 0.5
COc1ccc2cnn(-c3ccccc3)c(=O)c2c1OC | 2.0 | -2.2 | -22.4 | 2.4 | 65.5* | -2.7
Cc1ccccc1NC(C)C(=O)N/N=C/c1ccccc1OCc1cccc(Br)c1 (stereo unspecified) | . | 9.5 | -11.2 | 18.4 | 35.2* | .
CC(=NNC(=O)CC1N=C(Cc2ccccc2)NNC1=O)c1cccnc1 (stereo unspecified) | 4.1 | . | . | . | . | 5.9
COC(=O)C1=CC(C(=O)OC)C2C3=C(C(=O)[C@@]2(C)NC(=O)c2ccccc2)C(C)n2c(=O)n(C)c(=O)n2C3C1 (stereo partly specified) | 3.5 | . | . | . | . | 3.1
CCc1ccc(C2NC(=S)NC3=C2C(=O)N(c2ccccc2OC)C(c2ccc(CC)cc2)N3)cc1 (stereo unspecified) | -30.6 | -9.3 | -4.5 | -7.5 | -0.9 | -2.1
COc1ccccc1NCC(=O)NN=C/C=C/c1ccccc1 | 2.8 | . | . | . | . | 2.6
CC1=C(C(=O)O)N2C(=O)C(NC(=O)c3c(F)cccc3F)C2SC1 (stereo unspecified) | 5.8 | 2.0 | -10.5 | -3.1 | -0.3 | 5.9
Oc1ccccc1-[n+]1c(-c2ccccc2)cc(-c2ccccc2)c(O)c1-c1ccccc1 | -17.3 | -1.7 | -8.3 | 14.9 | 42.2* | 12.5
COc1ccc(C(=O)NC(=S)Nc2ccc(N3CCN(C(C)=O)CC3)cc2)cc1[N+](=O)[O-] | 99.2* | -5.6 | -13.9 | 4.3 | -0.1 | 3.9
NC(COc1ccc(Cl)cc1Cl)=NO | 8.1 | . | . | . | . | 3.6
NC(Cc1nc(-c2ccc(Br)cc2)cs1)=NO | 14.4 | . | . | . | . | 2.0
C/C(=N\NC(=O)c1cc(-c2cccnc2)nc2ccccc12)c1ccc(O)cc1O | . | 10.3 | 31.7 | -1.2 | 77.7* | .
Clc1ccccc1CN(Cc1ccco1)Cc1nnnn1C1CCCC1 | -18.2 | 5.1 | -24.1 | 13.1 | 331.1* | 6.6
COc1cc(/C=C/C(=O)Nc2ccc(OC)c(S(=O)(=O)N3CCOCC3)c2)ccc1OC(F)F | 86.6* | -3.3 | -22.7 | 13.5 | 1.4 | -12.0
C=CCC(CC(=O)N(CCO)Cc1ccccc1)C(=O)NC(COC(=O)C(CC=C)CC(=O)OC(C)(C)C)c1ccccc1 (stereo unspecified) | 4.5 | . | . | . | . | 3.6
N#Cc1c(NC(=S)NC(=O)Cc2cccs2)sc2c1CCCCC2 | 87.0* | 0.3 | -19.4 | 4.3 | -0.1 | -5.1
